Assay outcomes: PubChem BioAssay, National Center for Advancing Translational Sciences (NCATS)
ALOX12 inh: ALOX12 (human) lipoxygenase inhibition; P18054; purified 12hLO, xylenol orange hydroperoxide absorbance; Potency, µM (doses to about 108 µM), for inactives: at the highest dose activity change, negative = inhibition, usual class: inhibitors; 580,000 compounds, 1.1% hits; AID 1671190
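Purified human 12hLO (150 nM final) in 25 mM Hepes, 0.01% Triton X-100, pH 7.0 was preincubated 15 min at room temperature with compound. Then 40 uM arachidonic acid was added, 30 min. Hydroperoxide was read by Fe-XO absorbance ratio 573/405 nm.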
DT40 TDP1 CPT: DT40-hTDP1 cell growth loss with CPT; Potency, µM (series often up to 46.2 µM), for inactives: top-dose activity change, negative = growth inhibition, actives largely listed as inhibitors; chicken DT40 Tdp1-/-;hTDP1 cells + 20 nM CPT, ATP luminescence, 48 h; 420,000 compounds, 12% hits; AID 686979; note: nearly all actives have a fitted effect of over 55% in size
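Cell growth measured by CellTiter-Glo luminescence after a minimum 48 h, 37 C compound exposure with 20 nM CPT in Tdp1-knockout DT40 cells stably expressing hTDP1, seeded 400/well; qHTS titration format.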
Gal4-VP16 FLuc: inhibits Gal4-VP16 luciferase reporter, ROR gamma counter-screen | Drosophila S2 Gal4-VP16 UAS-luciferase, luminescence, 20 h | Potency, µM (highest dose often 53.6 µM), for the others: top-dose activity, negative = inhibition, most hits filed as inhibitors | 310,000 compounds, 3.5% hits;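 note: Gal4-VP16 expression switched on by copper sulfate through the metallothionein promoter; nearly all actives have a fitted effect of over 50% in size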
RORg inh: blocks mouse ROR gamma transcriptional activity. P51450. Drosophila S2 Gal4-RORgamma UAS-luciferase reporter, 20 h. Potency, µM (series often up to 53.6 µM), without a hit: at the highest dose activity change, negative = inhibition, usual class: inhibitors. 310,000 compounds, 5.4% hits; note: nearly all actives have a fitted effect of over 60% in size
Target sequence (P51450 whole entry, looked up, the tested form may be a part): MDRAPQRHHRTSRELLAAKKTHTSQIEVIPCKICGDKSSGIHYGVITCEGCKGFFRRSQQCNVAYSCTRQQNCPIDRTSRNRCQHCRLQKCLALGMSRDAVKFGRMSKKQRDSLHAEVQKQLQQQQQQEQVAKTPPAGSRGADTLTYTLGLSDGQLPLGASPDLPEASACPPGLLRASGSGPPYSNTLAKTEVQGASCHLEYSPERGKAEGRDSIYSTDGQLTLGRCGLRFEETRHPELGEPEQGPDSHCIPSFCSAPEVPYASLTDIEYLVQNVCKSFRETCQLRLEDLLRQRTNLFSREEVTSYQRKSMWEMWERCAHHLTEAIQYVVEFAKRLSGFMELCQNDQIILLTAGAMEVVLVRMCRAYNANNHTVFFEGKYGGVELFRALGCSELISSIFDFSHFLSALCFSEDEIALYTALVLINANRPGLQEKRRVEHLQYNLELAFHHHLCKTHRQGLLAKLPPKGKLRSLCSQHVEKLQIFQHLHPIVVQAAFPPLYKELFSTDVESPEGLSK
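Read-out: Photinus luciferase luminescence; inhibitors lower reporter signal. Insect Schneider cells with Gal4-ROR gamma fusion under metallothionein promoter, UAS reporter; 700 uM final copper sulfate induction, 20 hr, ambient temperature.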
ELG1 repair inh: inhibitors of ELG1-dependent DNA repair in HEK293T cells. HEK293T ELG1-luciferase reporter, luminescence, 16 h; DNA damage induced by 5-fluorouridine. 330,000 compounds, 2.3% hits. Potency, µM (top dose mostly 46.1 µM), inactives show top-dose activity change, negative = inhibition, hits mostly inhibitors; note: nearly all actives have a fitted effect of over 55% in size
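DMSO vehicle served as the neutral condition. Each well held 2,000 cells given 5-fluorouridine plus compound; after 16 hr at 37 °C/5% CO2, ONE-Glo was added and luciferase measured 30 min later.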
TDP1 cell noCPT: qHTS for Inhibitors of human tyrosyl-DNA phosphodiesterase 1 (TDP1): qHTS in cells in absence of CPT; Potency, µM (top dose mostly 46.2 µM), without a hit: top-dose activity change, negative = growth inhibition, most hits filed as inhibitors; 420,000 compounds, 15% hits; DT40 Tdp1-/- hTDP1 cells, no CPT, ATP luminescence, 48 h; AID 686978, 2013; note: nearly all actives have a fitted effect of over 55% in size
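A cellular qHTS used chicken DT40 cells lacking endogenous Tdp1 but carrying stably transfected human TDP1. Compounds were applied without camptothecin, and cell growth kinetics were judged by ATP-dependent luminescence after ≥48 hr.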
The depositor's hits bear a star; i = inactive; ? = inconclusive; nt = no result given; ! = a repeat was not active; [ ] = remark or other dose. Most compounds without a hit are left out; they make up all but 15% or so of the library. Calls come from the whole dose curve; as a rule, active = well fitted curve in the direction sought with a large enough effect; inconclusive = small, poorly fitted or top-dose-only effect, or another doubt; inactive = no such curve, though single readings can be large; an effect the other way counts as inactive or inconclusive. % is set by controls: 0 for no effect and ±100 for the full control effect; potency is the fitted concentration of half-maximal effect.

SMILES | ALOX12 inh | DT40 TDP1 CPT | Gal4-VP16 FLuc | RORg inh | ELG1 repair inh | TDP1 cell noCPT
CCCCn1nc(C(=O)Nc2cccc(C(F)(F)F)c2)c2ccccc2c1=O | -43% | nt | nt | nt | nt | nt
O=C(C1=C[C@@H](c2coc3ccccc3c2=O)C[C@@H](OCCCCO)O1)N1CCN(Cc2ccccc2)CC1 | -27% | ? | -2% | 30% | 0% | ?
Cc1c(Cc2ccccc2)sc(N)c1C(N)=O | nt | nt | nt | 17%[0.365 µM] | 1% | nt
CCO[C@H]1OC(C(=O)N2CCN(Cc3ccccc3)CC2)=C[C@@H](c2ccc(C(F)(F)F)cc2)[C@@H]1CCCO | -10% | 21µM* | -24% | ? | -16% | 15µM*
COc1cc(O)c2c(c1)/C=C/CCC/C(=N\O)CCC[C@H](C)OC2=O | -53% | nt | nt | nt | nt | nt
Nn1c(Cc2cccc3ccccc23)nnc1SCc1c(F)cccc1Cl | -5% | ? | -9% | 42% | 10% | -29%
C/C(=N\NC(=O)C1CC1)c1ccccn1 | 9% | nt | nt | nt | nt | nt
Clc1cccc(N2CCN(c3ncnc4c3nc3n4CCCC3)CC2)c1 | -20% | 16µM* | nt | nt | nt | 21µM*
COc1ccc(N2CCN(C(=O)c3cccc(F)c3)CC2)c([N+](=O)[O-])c1 | -12% | ? | -22% | -7% | 0% | ?
COc1cnc(-c2ccccn2)nc1Sc1ccc(C)cc1 | -15% | 5.2µM* | 10µM* | 1.1µM* | 23µM* | 3.3µM*
Cc1csc(NC(=O)Cc2coc3cc(C)c(C(C)C)cc23)n1 | ? | 13µM* | -26% | -5% | ? | 16µM*
COc1ccccc1OCc1nc(C#N)c(N2CCN(C)CC2)o1 | -20% | nt | nt | nt | nt | nt
O=C(CSc1nnc(-c2cccnc2)n1-c1ccccc1)N1CCN(c2ccc(F)cc2)CC1 | ? | ? | 5% | 3% | ? | 21µM*
Cc1sc(NC(=O)c2ccco2)c(C(c2cccnc2)N2CCN(CCO)CC2)c1C (centres undefined) | 5% | -29% | -7% | 4% | -2% | 0%
Cc1ccccc1OCCC(=O)N1CCN(S(=O)(=O)c2ccc(Br)cc2)CC1 | -5% | ? | nt | nt | ? | 23µM*
O=C(NNc1ccc(C(F)(F)F)cc1[N+](=O)[O-])c1ccc(NS(=O)(=O)c2ccc(F)cc2)cc1 | ? | ? | ? | ? | 21µM* | 23µM*
COc1cc(OC)nc(C(NC(=O)C2CCN(Cc3ccc(N(C)C)cc3)CC2)c2ccc(F)cc2)n1 (centres undefined) | -22% | ? | nt | nt | nt | ?
O=C(CSc1nc(-c2ccccc2)[nH]c1-c1ccccc1)Nc1ccc2c(c1)OCCO2 | 0% | 10µM* | nt | nt | nt | 9.2µM*
c1ccc(CSc2nnc(NC3CCCCC3)s2)cc1 | -2% | ? | nt | nt | nt | 21µM*
O=C(/C=C/Nc1ccccc1F)c1ccc(Br)cc1 | ? | 1% | ? | 10µM* | ? | -5%
COc1cccc(CCC(=O)N2CCCCCC2CN2CCC(OC)CC2)c1 (centres undefined) | 1% | nt | nt | nt | nt | nt
O=C(Nc1ccc(OCC(F)(F)C(F)F)c(C(F)(F)F)c1)c1ccccc1 | -20% | 23µM* | nt | nt | nt | 23µM*
CCCCn1cc(S(=O)(=O)c2ccc(Cl)cc2)c(=O)c2cc(F)c(N3CCCCC3)cc21 | -7% | 12µM* | nt | nt | nt | 12µM*
COc1ccc(-c2nnc(SCc3ccccn3)n2C)cc1 | 6% | 29µM* | 22% | -24% | ? | ?
CCOC(=O)c1sc(NC(=O)c2cc(-c3ccc(C)cc3)nc3ccccc23)c(C#N)c1C | ? | 21µM* | -10% | 35% | ? | 16µM*
SMILES | ALOX12 inh | DT40 TDP1 CPT | Gal4-VP16 FLuc | RORg inh | ELG1 repair inh | TDP1 cell noCPT
COC(=O)c1c(COc2ccc(C)nc2[N+](=O)[O-])nc2ccccc2c1-c1ccccc1 | -43% | nt | nt | nt | nt | nt
Cn1c(=O)c2c(nc(Br)n2CC(=O)c2cccs2)n(C)c1=O | 54% | ? | 9% | -2% | -13% | -20%
CCN(CC)CCOc1ccc(Cc2ccccc2)cc1 | ? | 24µM*! | -11% | 20% | nt | 21µM*!
c1ccc(-c2nnc(SCc3nc4ccccc4[nH]3)n2Cc2ccco2)cc1 | -10% | -18% | ? | 11µM* | 21µM* | -21%
CC1(C)CC(NC(=S)Nc2cc(F)cc(F)c2)CC(C)(C)N1 | 0% | nt | nt | nt | nt | nt
CCOC(=O)N1CCN(c2nc(C(F)(F)F)nc3c(C)cc(C)cc23)CC1 | -12% | -19% | 20µM* | ? | nt | ?
S=c1nc(-c2ccco2)[nH][nH]1 | 6.3µM* | -2% | -2% | ? | 5% | -10%
CNC(=O)CC1C(=O)N(c2ccc(Cl)cc2)C(=S)N1NC(=O)c1cccc(F)c1 (centres undefined) | i | 4% | -15% | ? | 14% | -25%
O=C(Nc1cccc(-n2cccn2)c1)C1CCCN(Cc2cccc(F)c2F)C1 (centres undefined) | 492% | 23µM* | 1% | 13% | ? | 21µM*
CCOc1ccc(N(CC(=O)Nc2ccc(C(N)=O)cc2)S(=O)(=O)c2ccccc2)cc1 | 12% | nt | nt | nt | nt | nt
COc1ccc(C2CC(c3ccccc3OC(C)=O)=NN2C(=O)/C=C/c2ccccc2)cc1 (centres undefined) | -7% | 21µM* | -3% | -34% | ? | 16µM*
COCCC1(C(=O)O)CCCN(C(=O)c2cc(F)ccc2OC)C1 (centres undefined) | 2% | nt | nt | nt | nt | nt
COc1ccc(C(=O)N[C@@H]2CCC[C@@H]2C(=O)NCc2ccc3c(c2)OCO3)cn1 | -6% | nt | nt | nt | nt | nt
CC(OC(=O)c1cccc([N+](=O)[O-])c1)C(=O)N1CCc2ccccc21 (centres undefined) | 189% | ? | nt | nt | 13% | ?
CCc1c(C)nc2[nH]nc(-c3ccccc3C)n2c1=O | 11% | ? | ? | -40% | 28% | 15µM*
Clc1ccc2nc(CN3CCCc4ccccc43)cn2c1 | -25% | 13µM* | ? | ? | 21% | 18µM*
Nc1ncnc(Nc2cc(Cl)ccc2Cl)c1[N+](=O)[O-] | 33% | nt | nt | nt | nt | nt
Oc1[nH]c2ccccc2c1N=Nc1nncc2ccccc12 | 0% | ? | -15% | -32% | ? | ?
CCCCn1nnnc1C(c1ccccc1)N1CCN(c2ncccn2)CC1 (centres undefined) | -5% | ? | nt | nt | nt | 21µM*
C/C(=N\NC(=S)NC1CCCCC1)c1ccc(OC(F)F)cc1OC(F)F | 28µM* | 26µM* | ? | ? | -14% | 26µM*
CC(C)NC(=O)CSc1cc(C(=O)NC2CC2)c2ccccc2n1 | -8% | nt | nt | nt | nt | nt
Cc1ccc(NC(=O)C2CCN(S(=O)(=O)c3ccc4c(c3)NC(=O)CO4)CC2)cc1 | -1% | 3% | 10% | 21% | -4% | ?
Brc1cc2c(cc1/C=N/Nc1nc(N3CCCCC3)nc(N3CCCCC3)n1)OCO2 | nt | nt | -6% | 1.8µM* | -9% | nt
COc1ccc(CN2C(=O)C(C)Nc3ncnc(N4CCc5ccccc5C4)c32)cc1 (centres undefined) | -18% | 4.6µM* | nt | nt | nt | 4.6µM*
Cc1c(Cl)cccc1NC(CC(=O)c1ccccc1)C(=O)OCC(=O)c1cccs1 (centres undefined) | 3% | ? | 7.9µM* | 11µM* | 6% | ?
